Rows were chosen to be rich in hits. Some 0.99% of all compounds tested hit in one or more screens of this group.
WRN helicase inh: WRN helicase (human) inhibition | WRN helicase unwinding, fluorescent forked duplex, kinetic | Q14191 | 0.46% of 360,000 active | Potency, µM (series often up to 114 µM), most hits filed as inhibitors; further: nearly all actives have a fitted effect of over 55% in size
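WRN at 20 nM final was preincubated with compound for 15 min at room temperature; reaction started with 100 nM forked duplex oligonucleotide carrying fluorophore and quencher plus 2 mM ATP (final). Unwinding followed kinetically by red fluorescence (ex 525/em 598 nm).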
BLM helicase inh: Bloom syndrome helicase (human) inhibition; P54132; recombinant BLM DNA unwinding, fluorescence dequenching; Potency, µM (series often up to 56.1 µM), most hits filed as inhibitors; 0.2% of 350,000 active; AID 2528; further: nearly all actives have a fitted effect of over 35% in size
L3MBTL1 inh: inhibitors of human L3MBTL1 | AID 485360 | Potency, µM (highest dose often 57.1 µM), hits mostly inhibitors | AlphaScreen L3MBTL1–H3K9me1 peptide binding | 0.66% of 230,000 active | Q9Y468; further: nearly all actives have a fitted effect of over 60% in size
Target sequence (Q9Y468 whole entry, looked up): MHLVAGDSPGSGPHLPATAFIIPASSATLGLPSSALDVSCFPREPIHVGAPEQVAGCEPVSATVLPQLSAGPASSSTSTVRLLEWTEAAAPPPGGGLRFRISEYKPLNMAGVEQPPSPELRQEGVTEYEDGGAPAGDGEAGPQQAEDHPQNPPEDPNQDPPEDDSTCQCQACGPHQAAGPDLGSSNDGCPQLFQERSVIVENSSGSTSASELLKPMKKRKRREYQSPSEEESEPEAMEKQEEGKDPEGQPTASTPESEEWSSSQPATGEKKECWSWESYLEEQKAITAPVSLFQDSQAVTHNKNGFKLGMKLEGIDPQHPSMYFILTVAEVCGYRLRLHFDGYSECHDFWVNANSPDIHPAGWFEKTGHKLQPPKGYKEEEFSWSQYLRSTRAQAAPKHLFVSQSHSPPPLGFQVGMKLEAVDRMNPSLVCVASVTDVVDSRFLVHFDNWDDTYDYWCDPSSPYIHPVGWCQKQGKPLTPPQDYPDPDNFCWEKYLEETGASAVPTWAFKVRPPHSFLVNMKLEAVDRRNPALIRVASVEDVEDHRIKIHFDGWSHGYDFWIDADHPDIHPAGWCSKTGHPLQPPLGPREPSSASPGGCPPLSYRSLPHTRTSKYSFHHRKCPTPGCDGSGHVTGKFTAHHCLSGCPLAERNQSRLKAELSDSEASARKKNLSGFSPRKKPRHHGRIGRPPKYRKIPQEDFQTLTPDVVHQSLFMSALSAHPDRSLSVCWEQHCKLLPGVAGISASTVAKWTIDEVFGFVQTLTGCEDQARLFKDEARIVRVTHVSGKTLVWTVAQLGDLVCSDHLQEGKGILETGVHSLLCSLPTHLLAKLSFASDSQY
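Read-out is AlphaScreen signal from streptavidin donor and nickel chelate acceptor beads (10 ug/mL final each) bridging L3MBTL1 (50 nM) and biotinylated K9-monomethylated H3(1-15) peptide (75 nM), after 30 min compound exposure at room temperature.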
FEN1 inhibitor: human FEN1 inhibition; Recombinant FEN1 flap cleavage, fluorescence, 15 min; Potency, µM (highest dose often 114 µM), actives largely listed as inhibitors; 0.35% of 390,000 active; AID 588795; further: nearly all actives have a fitted effect of over 65% in size
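Potency values derive from four-parameter Hill fits of normalized qHTS data. The reaction used 10 nM FEN1 preincubated 15 min at room temperature with compound, then 50 nM DNA substrate, read at 0 and 15 min.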
RECQ1 inh: RECQ1 (human) helicase inhibition; Potency, µM (doses to about 57.3 µM), usual class: inhibitors; 0.54% of 240,000 active; RECQ1 DNA unwinding, red fluorescence kinetic read; AID 2549; further: nearly all actives have a fitted effect of over 30% in size
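50 nM RECQ1T1 preincubated 15 min with compound in Tris pH 8.0 buffer with MgCl2, DTT, Tween-20 and 2.5 ug/ml poly(dI-dC); started with 200 nM TAMRA/BHQ-2 forked duplex and 2 mM ATP. Unwinding read as fluorescence (525/598 nm), two reads 2 h apart.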
Of the large screens only hits and unclear results are named; the others gave an inactive call. The call rests on the fitted dose curve; in most records, active means well fitted curve in the direction sought with a large enough effect; inconclusive means small, poorly fitted or top-dose-only effect, or another doubt; inactive means no such curve, though single readings can be large; an effect the other way counts as inactive or inconclusive.

O=C(O)c1cc(-c2cc(C(=O)O)c3ccccc3n2)ccc1O	none (no result: BLM helicase inh, L3MBTL1 inh, RECQ1 inh)
CCOC(=O)C1CN(S(=O)(=O)c2ccccc2)c2cc(S(=O)(=O)CC)ccc2O1 (centres undefined)	none
COc1ccc2c3c(cccc13)C(=O)N(O)C2=O	FEN1 inhibitor 0.355µM
CCCN(C(=O)NCc1noc2ccc(C)cc12)c1ccc(Cl)c(Cl)c1	none (no result: WRN helicase inh, L3MBTL1 inh, RECQ1 inh)
COCCN1C(=O)/C(=C/c2ccc(N3CCCC3)cc2C)SC1=S	WRN helicase inh 79.4µM
O=C(C[N+]12CCCc3cccc(c31)CCC2)c1ccc2ccc3cccc4ccc1c2c34	FEN1 inhibitor 45µM (no result: WRN helicase inh, BLM helicase inh, L3MBTL1 inh, RECQ1 inh)
CC1CCN(S(=O)(=O)c2ccc3[nH]c(=O)c(=O)[nH]c3c2)CC1	none
Cc1ccc(C(=O)c2sc(Nc3ccc(F)cc3)nc2N)c(C)c1	none (no result: WRN helicase inh, L3MBTL1 inh, RECQ1 inh)
Cc1ccc(-c2cc3nc(-c4ccccc4)cc(C(F)(F)F)n3n2)cc1	none (no result: WRN helicase inh, L3MBTL1 inh, RECQ1 inh)
COc1cc([C@H]2c3[nH]c4ccccc4c3C[C@H]3C(=O)N4[C@@H](c5cc(OC)c(OC)c(OC)c5)c5[nH]c6ccccc6c5C[C@H]4C(=O)N23)cc(OC)c1OC	none
O=C(CSc1nc(O)cc(=O)[nH]1)N1c2ccccc2Sc2ccccc21	none
O=C(CNC(=O)c1ccccc1F)NCCc1ccc(Cl)cc1	none (no result: L3MBTL1 inh, RECQ1 inh)
Nc1ccc(/C=C2\C=Cc3ccccc32)cc1	none (no result: WRN helicase inh, BLM helicase inh, L3MBTL1 inh, RECQ1 inh)
CC(C)=CC[C@@H](O)C1=CC(=O)c2c(O)ccc(O)c2C1=O	RECQ1 inh 10µM (no result: WRN helicase inh, BLM helicase inh, L3MBTL1 inh, FEN1 inhibitor)
O=c1[nH]c2ccc(S(=O)(=O)N3CCN(c4ccccc4)CC3)cc2[nH]c1=O	WRN helicase inh inconclusive, BLM helicase inh inconclusive, FEN1 inhibitor 56.2µM
Cc1ccc(C2(C)NC(=O)N(CC(=O)Nc3ccccc3N3CCCC3)C2=O)cc1 (centres undefined)	L3MBTL1 inh 2.82µM (no result: BLM helicase inh, RECQ1 inh)
O=C(O)c1cc(O)c2c(c1)[C@H]([C@H]1c3cc(C(=O)O)cc(O)c3C(=O)c3c(O[C@@H]4O[C@H](CO)[C@@H](O)[C@H](O)[C@H]4O)cccc31)c1cccc(OC3O[C@H](CO)[C@@H](O)[C@H](O)[C@H]3O)c1C2=O (some centres undefined)	WRN helicase inh 4µM, L3MBTL1 inh 0.16µM, FEN1 inhibitor 1.3µM (no result: BLM helicase inh, RECQ1 inh)
CS(=O)(=O)N(CCc1ccccc1)CC(=O)N1CCN(c2ccccc2F)CC1	none
Cc1cc2cc3c(=O)[nH]c(=O)nc-3n(CC(O)C(O)C(O)CO)c2cc1C (centres undefined)	none (no result: BLM helicase inh, L3MBTL1 inh, RECQ1 inh)
COc1ccc(C2=NN(C(=O)CCCC(=O)O)C(c3cn(-c4ccccc4)nc3-c3ccccc3)C2)cc1 (centres undefined)	WRN helicase inh 0.3µM (no result: L3MBTL1 inh)
COC1=C(Br)C(=O)c2ncccc2C1=O	WRN helicase inh 10µM, FEN1 inhibitor inconclusive (no result: BLM helicase inh, L3MBTL1 inh, RECQ1 inh)
CCOc1ccc(NC(=O)CN(C)C(=O)c2nc3nc(C)cc(C)n3n2)cc1OCC	none (no result: BLM helicase inh, RECQ1 inh)
Cc1oc2cc(O)ccc2c(=O)c1Oc1ccccc1	WRN helicase inh 71µM
COC(=O)c1ccc2c(c1)SC1=C(CCCC1=O)N2	WRN helicase inh 79.4µM
COC(=O)CCCC[C@H]1SC[C@H]2NC(=O)N[C@]21O	L3MBTL1 inh 2.24µM (no result: WRN helicase inh, FEN1 inhibitor)
CN1CCc2nc3ccccc3c(C(=O)OCC(=O)N(CCC#N)c3ccccc3)c2C1	none
CCCCn1c(N)c(N(CC(C)C)C(=O)Cn2c(=O)cnc3ccccc32)c(=O)[nH]c1=O	none (no result: BLM helicase inh, RECQ1 inh)
O=C(CN1CCN(C/C=C/c2ccccc2)CC1)NCc1ccc(Cl)cc1	none
CCn1c(=S)[nH]c2c(=O)n(C)c(=O)n(C)c21	WRN helicase inh 50.1µM (no result: BLM helicase inh, L3MBTL1 inh, RECQ1 inh)
Cc1ccc(NS(=O)(=O)c2ccccc2)c(C)c1	none (no result: WRN helicase inh, BLM helicase inh, L3MBTL1 inh, RECQ1 inh)
Oc1cccc(C=NCc2ccccc2)c1O	WRN helicase inh 39.8µM, FEN1 inhibitor inconclusive (no result: L3MBTL1 inh)
CC(C)CC1=NN2C(=N)/C(=C\c3coc4ccccc4c3=O)C(=O)N=C2S1	WRN helicase inh inconclusive, FEN1 inhibitor 31.6µM, RECQ1 inh inconclusive (no result: L3MBTL1 inh)
Cc1ccc(S(=O)(=O)N2CC=C(c3c(C)n(C)c4ccccc34)CC2)cc1	WRN helicase inh 79.4µM
CCC(CO)[n+]1c(C)cc(/C=C2\Sc3ccccc3N2Cc2ccccc2)cc1C (centres undefined)	WRN helicase inh inconclusive, FEN1 inhibitor 50.1µM, RECQ1 inh inconclusive
O=C1OCC2OC(O)C(O)C(O)C2OC(=O)c2cc(O)c(O)c(O)c2-c2c(O)c(O)c3oc(=O)c4c(c(O)c(O)c5oc(=O)c2c3c54)-c2c1cc(O)c(O)c2O (centres undefined)	BLM helicase inh 0.708µM, RECQ1 inh 0.398µM (no result: WRN helicase inh, L3MBTL1 inh, FEN1 inhibitor)
COc1cc2nc(N(C)C)nc(NC3CCN(C)CC3)c2cc1OC	FEN1 inhibitor 28µM (no result: WRN helicase inh, BLM helicase inh, L3MBTL1 inh, RECQ1 inh)
